Measurements: PubChem BioAssay AID1159580 (chemical genetic matrix, 2015)
About 2,000 (36%) of roughly 5,500 compounds were called active. About 18% were inconclusive and are not listed. Rule as the data show it: active = normalized growth mostly below about 0.91 (no sharp cut-off); inconclusive = no clear call, values can overlap the other calls; inactive = mostly above about 0.92. The list shows a part of the results.

Assay: chemical genetic growth profiling, strain panel (AID 1159580);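 also: tested at 20 µM; growth read once vehicle control cultures reached saturation at 30 °C; 1 = growth at the plate median or of vehicle wells; lower values mean less growth of the strain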
Details: S. cerevisiae deletion strains, growth OD

Measured: normalized growth

CO/N=C(/C(=O)N[C@@H]1C(=O)N2C(C(=O)O)=C(CSc3nc(=O)c(O)nn3C)CSC12)c1csc(N)n1 (stereo partly specified)
inactive: locus YAL013W, strain DEP1, hits give low values 1 | locus YAL040C, strain CLN3, hits give low values 1 | locus YCL061C, strain MRC1 (second series), hits give low values 1 | locus YER002W, strain NOP16, hits give low values 1.01 | locus YGR078C, strain PAC10, hits give low values 1.01 | locus YJR075W, strain HOC1, hits give low values 1 | locus YNL175C, strain NOP13, hits give low values 1.01 | locus YNL197C, strain WHI3, hits give low values 1.01 | locus YNL224C, strain SQS1, hits give low values 1 | locus YOR083W, strain WHI5 (second series), hits give low values 1 | locus YPL055C, strain LGE1, hits give low values 1.01
